Reference: the supplement of paper PMC11732987, “Enantioselective OTUD7B fragment discovery through chemoproteomics screening and high-throughput optimisation” (Communications Chemistry, 2025)

Assays:
Assay in all cases: log2 ratio of Biotin-Ahx-Ub-VS probe labelling (fragment/DMSO); higher = less target engagement (more negative = stronger competition), active = hit call of the paper (q ≤ 0.05, log2 ratio ≤ -1)
Conditions in all cases: compound concentration: 200 uM; treatment time: 3 h
USP42 = biological target: T1, USP42 (UniProt Q9H9J4)
T1 sequence (whole entry): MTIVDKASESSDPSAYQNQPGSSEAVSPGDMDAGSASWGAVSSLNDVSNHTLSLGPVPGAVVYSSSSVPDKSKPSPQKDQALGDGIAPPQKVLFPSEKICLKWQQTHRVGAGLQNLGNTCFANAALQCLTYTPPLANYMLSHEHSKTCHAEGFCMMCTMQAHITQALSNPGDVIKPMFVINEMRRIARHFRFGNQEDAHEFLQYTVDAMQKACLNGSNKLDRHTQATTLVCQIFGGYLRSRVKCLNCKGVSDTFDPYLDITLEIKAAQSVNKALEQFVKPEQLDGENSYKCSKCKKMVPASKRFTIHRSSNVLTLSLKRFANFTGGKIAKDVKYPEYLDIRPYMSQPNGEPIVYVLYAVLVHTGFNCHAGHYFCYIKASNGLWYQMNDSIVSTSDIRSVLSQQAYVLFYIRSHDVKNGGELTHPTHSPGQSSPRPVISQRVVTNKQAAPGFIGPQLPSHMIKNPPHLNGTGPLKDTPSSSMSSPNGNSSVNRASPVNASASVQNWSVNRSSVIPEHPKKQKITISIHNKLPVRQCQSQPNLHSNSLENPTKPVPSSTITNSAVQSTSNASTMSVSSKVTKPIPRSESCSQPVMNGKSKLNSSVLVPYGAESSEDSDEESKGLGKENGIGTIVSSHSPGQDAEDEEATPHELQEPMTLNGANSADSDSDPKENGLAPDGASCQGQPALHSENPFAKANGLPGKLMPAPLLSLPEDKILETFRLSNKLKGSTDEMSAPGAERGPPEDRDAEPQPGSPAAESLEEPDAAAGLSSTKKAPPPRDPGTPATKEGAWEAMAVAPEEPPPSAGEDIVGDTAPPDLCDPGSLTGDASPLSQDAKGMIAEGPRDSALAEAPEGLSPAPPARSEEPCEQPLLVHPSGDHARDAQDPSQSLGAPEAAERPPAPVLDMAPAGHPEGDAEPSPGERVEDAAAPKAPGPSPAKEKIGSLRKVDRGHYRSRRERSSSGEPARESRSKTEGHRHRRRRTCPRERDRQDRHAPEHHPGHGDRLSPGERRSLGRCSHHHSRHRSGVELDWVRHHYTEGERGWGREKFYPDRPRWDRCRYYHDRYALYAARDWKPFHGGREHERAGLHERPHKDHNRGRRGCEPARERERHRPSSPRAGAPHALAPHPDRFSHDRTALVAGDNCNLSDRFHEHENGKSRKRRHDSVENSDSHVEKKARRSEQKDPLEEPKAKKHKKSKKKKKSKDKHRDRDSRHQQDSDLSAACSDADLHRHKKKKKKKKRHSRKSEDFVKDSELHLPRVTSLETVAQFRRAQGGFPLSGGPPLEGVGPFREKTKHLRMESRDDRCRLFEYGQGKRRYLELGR
Method in brief: (§1)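 HEK293T lysate (495 µg per sample, in Tris/CHAPS/IGEPAL buffer with protease inhibitors) was treated in triplicate with fragment at 200 µM or with DMSO for 3 h. It was then treated with Biotin-Ahx-Ub-VS (0.5 µM final) for 1 h. Labelled DUBs were NeutrAvidin-enriched, digested with LysC and trypsin, and run by diaPASEF LC-MS/MS. Spectronaut label-free quantities were global-median-normalised. Values are average log2 ratios fragment/DMSO by unpaired t-test, using proteins with ≥2 unique peptides.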

USP46 = USP46 (UniProt P62068)
Method in brief: as §1

USP47 = biological target: T2, USP47 (UniProt Q96K76)
T2 sequence (whole entry): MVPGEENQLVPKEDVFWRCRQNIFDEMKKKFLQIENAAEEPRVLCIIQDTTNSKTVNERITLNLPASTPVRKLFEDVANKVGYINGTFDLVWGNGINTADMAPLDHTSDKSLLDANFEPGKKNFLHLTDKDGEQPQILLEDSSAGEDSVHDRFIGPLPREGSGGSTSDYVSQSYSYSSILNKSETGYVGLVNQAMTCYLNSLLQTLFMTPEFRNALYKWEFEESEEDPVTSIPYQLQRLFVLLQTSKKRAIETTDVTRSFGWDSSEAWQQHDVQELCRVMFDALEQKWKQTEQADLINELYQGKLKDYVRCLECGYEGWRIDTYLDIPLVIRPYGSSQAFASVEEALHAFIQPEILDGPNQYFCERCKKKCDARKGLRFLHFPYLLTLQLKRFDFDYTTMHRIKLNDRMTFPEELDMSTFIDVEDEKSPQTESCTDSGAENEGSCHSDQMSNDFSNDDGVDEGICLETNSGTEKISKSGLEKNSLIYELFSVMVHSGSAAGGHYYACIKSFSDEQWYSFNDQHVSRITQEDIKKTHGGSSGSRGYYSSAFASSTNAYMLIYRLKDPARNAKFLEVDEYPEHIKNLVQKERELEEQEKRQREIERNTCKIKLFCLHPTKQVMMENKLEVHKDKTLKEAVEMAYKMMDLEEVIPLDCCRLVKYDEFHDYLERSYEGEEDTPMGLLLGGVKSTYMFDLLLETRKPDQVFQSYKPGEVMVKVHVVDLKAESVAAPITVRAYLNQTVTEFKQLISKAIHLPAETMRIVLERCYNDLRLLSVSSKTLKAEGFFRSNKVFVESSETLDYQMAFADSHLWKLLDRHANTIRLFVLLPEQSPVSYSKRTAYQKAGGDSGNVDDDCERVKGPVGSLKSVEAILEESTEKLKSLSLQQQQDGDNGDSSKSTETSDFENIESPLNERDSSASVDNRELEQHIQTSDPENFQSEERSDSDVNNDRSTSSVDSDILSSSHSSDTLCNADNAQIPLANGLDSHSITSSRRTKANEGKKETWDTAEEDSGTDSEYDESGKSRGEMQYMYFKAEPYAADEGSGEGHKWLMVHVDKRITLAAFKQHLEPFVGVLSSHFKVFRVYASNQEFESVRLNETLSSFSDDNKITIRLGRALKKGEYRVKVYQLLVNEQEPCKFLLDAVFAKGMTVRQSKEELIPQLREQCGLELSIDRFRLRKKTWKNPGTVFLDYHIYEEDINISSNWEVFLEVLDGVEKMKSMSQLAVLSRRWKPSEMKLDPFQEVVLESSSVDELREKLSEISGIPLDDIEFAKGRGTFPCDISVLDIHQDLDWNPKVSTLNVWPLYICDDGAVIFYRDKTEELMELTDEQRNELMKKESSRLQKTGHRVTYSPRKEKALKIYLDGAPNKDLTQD
Method in brief: as §1

USP48 = biological target: T3, USP48 (UniProt Q86UV5)
T3 sequence (whole entry): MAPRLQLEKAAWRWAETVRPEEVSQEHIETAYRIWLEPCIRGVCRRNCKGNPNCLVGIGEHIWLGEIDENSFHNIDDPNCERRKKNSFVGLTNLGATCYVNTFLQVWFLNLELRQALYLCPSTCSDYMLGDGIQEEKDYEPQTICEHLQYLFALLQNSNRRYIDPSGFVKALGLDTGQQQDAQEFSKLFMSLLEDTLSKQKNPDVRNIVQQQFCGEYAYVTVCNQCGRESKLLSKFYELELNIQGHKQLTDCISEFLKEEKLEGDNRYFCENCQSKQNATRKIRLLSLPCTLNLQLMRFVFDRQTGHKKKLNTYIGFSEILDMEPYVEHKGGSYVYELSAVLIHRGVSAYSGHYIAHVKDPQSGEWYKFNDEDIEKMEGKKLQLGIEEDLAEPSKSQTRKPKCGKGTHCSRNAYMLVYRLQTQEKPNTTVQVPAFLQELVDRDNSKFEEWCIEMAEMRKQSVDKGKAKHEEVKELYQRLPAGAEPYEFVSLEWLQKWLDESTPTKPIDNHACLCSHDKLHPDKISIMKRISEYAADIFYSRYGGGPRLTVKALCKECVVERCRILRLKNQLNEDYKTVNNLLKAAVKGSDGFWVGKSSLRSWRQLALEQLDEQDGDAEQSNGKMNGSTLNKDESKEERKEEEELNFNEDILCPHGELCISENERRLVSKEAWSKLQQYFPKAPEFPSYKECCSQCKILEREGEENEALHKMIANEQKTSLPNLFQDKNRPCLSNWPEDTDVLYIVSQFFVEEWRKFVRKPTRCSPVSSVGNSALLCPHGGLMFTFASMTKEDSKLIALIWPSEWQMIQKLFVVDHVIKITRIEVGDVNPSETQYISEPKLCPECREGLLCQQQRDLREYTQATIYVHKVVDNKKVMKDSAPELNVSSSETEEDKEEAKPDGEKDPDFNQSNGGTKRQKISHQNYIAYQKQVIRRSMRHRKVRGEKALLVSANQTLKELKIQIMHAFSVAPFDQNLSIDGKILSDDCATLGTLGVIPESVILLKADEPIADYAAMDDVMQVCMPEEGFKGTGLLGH
Method in brief: as §1

USP5 = biological target: T4, USP5 (UniProt P45974)
T4 sequence (whole entry): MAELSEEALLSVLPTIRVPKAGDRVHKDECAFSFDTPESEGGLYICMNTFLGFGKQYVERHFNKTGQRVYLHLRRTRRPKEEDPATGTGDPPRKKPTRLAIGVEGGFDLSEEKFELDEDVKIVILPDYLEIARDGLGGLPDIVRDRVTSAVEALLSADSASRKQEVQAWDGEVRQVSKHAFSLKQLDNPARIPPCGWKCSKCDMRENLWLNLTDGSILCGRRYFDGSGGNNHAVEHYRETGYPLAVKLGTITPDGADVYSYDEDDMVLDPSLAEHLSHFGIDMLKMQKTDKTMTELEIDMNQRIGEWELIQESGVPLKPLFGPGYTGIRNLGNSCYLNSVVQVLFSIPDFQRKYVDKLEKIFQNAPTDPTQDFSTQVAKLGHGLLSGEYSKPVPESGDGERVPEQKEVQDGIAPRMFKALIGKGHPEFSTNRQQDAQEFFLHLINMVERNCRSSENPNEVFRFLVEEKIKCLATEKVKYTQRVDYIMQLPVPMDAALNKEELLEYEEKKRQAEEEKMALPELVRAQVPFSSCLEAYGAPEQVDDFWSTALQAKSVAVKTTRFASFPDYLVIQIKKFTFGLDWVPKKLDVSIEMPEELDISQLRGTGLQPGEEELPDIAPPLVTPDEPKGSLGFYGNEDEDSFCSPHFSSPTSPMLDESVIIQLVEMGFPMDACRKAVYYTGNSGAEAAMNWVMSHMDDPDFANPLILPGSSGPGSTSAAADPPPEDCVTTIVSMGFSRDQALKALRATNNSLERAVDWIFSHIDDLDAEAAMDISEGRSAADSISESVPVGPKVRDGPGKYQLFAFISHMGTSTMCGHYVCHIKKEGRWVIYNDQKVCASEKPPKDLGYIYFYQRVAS
Method in brief: as §1

USP54 = USP54 (UniProt Q70EL1)
Method in brief: as §1

USP7 = USP7 (UniProt Q93009)
Method in brief: as §1

USP8 = biological target: T5, USP8 (UniProt P40818)
T5 sequence (whole entry): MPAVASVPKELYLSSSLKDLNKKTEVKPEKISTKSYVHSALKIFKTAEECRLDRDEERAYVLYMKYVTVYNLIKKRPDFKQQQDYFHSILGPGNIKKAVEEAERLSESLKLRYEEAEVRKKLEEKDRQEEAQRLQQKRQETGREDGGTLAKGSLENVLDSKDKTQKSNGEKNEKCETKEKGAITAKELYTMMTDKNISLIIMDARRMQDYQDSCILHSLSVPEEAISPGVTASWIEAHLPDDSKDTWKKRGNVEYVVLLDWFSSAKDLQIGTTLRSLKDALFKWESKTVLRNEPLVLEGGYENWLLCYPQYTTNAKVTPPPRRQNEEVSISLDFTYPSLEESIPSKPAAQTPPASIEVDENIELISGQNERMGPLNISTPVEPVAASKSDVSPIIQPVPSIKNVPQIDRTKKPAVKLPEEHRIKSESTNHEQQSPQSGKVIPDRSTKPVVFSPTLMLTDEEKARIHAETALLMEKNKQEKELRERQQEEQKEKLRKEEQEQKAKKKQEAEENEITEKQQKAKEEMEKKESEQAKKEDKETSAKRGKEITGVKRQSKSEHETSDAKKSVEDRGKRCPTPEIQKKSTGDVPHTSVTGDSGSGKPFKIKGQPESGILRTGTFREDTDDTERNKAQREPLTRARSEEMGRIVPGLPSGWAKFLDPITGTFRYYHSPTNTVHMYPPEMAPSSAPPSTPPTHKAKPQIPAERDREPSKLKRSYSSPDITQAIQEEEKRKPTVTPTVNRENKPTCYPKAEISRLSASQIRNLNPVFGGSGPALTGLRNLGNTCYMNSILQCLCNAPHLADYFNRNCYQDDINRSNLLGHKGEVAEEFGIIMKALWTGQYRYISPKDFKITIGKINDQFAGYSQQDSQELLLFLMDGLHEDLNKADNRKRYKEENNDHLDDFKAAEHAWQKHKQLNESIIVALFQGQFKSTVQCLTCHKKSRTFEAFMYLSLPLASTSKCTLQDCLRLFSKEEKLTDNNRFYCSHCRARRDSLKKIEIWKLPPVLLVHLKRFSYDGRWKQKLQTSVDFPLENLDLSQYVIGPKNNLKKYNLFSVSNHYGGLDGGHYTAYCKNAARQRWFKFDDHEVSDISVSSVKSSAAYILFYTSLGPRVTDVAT
Method in brief: as §1

Measured: log2 ratio of Biotin-Ahx-Ub-VS probe labelling

Sequence of USP7 (Q93009 whole entry, looked up): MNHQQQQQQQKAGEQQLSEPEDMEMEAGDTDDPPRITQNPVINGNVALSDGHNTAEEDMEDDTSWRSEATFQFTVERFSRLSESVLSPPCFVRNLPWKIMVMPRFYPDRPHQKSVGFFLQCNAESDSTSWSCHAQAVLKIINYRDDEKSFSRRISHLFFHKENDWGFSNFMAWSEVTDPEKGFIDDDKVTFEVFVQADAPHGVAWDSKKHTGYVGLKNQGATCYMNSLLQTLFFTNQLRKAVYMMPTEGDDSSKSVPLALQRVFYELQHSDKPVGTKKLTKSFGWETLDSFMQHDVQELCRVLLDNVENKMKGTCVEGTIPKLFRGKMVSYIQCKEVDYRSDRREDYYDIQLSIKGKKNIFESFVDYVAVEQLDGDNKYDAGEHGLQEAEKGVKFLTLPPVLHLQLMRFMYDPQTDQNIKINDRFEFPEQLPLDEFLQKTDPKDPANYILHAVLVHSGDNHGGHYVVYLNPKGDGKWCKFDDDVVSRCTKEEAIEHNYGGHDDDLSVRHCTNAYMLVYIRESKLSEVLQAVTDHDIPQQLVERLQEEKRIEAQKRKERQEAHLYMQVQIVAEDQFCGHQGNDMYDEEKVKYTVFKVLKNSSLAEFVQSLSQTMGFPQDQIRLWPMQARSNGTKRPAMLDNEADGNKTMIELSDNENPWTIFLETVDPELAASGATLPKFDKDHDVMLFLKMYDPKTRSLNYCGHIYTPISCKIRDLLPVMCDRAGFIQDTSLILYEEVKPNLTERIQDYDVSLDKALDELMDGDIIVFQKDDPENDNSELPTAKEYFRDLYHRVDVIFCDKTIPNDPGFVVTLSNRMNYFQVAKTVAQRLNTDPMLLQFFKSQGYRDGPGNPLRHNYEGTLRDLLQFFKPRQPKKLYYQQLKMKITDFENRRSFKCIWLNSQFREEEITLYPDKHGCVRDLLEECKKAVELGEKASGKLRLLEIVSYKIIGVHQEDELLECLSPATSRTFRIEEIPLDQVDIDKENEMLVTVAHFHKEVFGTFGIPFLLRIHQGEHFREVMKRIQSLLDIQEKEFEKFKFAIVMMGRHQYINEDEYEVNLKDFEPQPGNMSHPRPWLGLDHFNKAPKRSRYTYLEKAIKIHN
Sequence of USP54 (Q70EL1 whole entry): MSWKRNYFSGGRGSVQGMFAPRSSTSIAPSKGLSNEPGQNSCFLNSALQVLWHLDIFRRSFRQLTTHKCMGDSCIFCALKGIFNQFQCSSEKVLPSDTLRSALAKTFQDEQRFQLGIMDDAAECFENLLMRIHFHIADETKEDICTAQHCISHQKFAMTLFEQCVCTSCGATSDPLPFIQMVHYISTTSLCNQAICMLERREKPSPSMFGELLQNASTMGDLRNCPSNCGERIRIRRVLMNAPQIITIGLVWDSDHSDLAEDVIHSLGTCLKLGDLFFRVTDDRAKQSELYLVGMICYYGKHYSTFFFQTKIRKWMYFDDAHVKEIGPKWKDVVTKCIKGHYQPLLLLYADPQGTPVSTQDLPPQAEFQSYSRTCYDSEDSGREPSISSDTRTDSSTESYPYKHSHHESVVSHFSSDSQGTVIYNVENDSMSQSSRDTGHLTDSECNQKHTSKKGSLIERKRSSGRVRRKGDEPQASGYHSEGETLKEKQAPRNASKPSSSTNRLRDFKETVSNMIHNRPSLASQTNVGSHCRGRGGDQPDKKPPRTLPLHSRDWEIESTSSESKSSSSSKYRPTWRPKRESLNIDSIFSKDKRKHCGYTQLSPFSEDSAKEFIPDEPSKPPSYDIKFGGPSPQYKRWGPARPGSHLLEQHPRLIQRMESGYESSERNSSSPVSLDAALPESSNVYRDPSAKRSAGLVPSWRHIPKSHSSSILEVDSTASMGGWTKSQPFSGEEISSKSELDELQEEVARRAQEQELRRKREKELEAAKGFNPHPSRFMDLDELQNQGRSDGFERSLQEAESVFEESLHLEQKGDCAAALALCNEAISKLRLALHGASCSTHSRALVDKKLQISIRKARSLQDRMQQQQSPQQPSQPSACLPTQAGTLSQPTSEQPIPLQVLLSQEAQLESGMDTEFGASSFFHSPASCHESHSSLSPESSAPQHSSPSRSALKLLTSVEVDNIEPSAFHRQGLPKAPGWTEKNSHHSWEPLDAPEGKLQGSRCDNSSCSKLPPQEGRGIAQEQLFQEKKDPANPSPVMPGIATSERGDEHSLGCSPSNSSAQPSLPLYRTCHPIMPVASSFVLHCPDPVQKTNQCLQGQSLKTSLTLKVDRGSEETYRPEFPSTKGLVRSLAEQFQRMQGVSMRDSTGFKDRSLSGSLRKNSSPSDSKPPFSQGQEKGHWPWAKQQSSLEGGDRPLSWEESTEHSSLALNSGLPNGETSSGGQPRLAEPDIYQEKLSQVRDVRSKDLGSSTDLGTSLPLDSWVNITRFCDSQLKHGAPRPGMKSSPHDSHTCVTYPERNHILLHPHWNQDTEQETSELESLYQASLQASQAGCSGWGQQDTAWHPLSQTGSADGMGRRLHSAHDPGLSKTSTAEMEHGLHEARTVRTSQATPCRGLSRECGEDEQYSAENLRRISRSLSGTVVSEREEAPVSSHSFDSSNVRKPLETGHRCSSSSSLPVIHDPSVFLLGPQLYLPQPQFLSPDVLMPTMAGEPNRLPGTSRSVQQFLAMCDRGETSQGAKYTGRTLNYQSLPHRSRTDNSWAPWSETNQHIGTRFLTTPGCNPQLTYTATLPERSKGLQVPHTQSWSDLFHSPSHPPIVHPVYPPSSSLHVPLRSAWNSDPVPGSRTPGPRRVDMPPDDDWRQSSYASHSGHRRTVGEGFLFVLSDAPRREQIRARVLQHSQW
Sequence of USP46 (P62068 whole entry): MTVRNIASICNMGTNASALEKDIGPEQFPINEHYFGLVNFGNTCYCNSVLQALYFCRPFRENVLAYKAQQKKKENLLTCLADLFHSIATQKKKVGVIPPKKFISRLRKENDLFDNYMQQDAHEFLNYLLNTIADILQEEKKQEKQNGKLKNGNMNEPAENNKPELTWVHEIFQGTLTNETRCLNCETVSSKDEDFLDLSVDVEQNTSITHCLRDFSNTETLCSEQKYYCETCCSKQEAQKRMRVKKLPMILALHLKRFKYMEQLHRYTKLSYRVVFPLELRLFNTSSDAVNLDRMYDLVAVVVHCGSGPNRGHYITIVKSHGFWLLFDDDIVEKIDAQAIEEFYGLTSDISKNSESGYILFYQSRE

CN(CCC(O)c1ccc(Br)cc1)C(=O)CCl (stereo not drawn)
inactive: USP42 0.556 | USP46 -0.218 | USP47 -0.526 | USP48 -0.691 | USP5 -0.00644 | USP54 0.00894 | USP7 -0.612 | USP8 -0.072
